The structures appear in SMILES notation. Hit rate of the full screen: of about 360,000 compounds, about 16,000 (4.4%) were called active. Entries that show only a call come without a potency. Not shown: some 9% with an inconclusive outcome. This is one part of a sample in which actives are shown more often than they occur. Calls follow the shape of the dose curve; as a rule, active = well fitted inhibition curve with a large enough effect; inconclusive = small, poorly fitted or top-dose-only effect; inactive = no such curve, though single readings can be large or run the other way.
Potency is read from the fitted curve at half-maximal effect.

Sequence of Bromodomain adjacent to zinc finger domain protein 2B (Homo sapiens) (Q9UIF8 whole entry, looked up, the tested form may be a part): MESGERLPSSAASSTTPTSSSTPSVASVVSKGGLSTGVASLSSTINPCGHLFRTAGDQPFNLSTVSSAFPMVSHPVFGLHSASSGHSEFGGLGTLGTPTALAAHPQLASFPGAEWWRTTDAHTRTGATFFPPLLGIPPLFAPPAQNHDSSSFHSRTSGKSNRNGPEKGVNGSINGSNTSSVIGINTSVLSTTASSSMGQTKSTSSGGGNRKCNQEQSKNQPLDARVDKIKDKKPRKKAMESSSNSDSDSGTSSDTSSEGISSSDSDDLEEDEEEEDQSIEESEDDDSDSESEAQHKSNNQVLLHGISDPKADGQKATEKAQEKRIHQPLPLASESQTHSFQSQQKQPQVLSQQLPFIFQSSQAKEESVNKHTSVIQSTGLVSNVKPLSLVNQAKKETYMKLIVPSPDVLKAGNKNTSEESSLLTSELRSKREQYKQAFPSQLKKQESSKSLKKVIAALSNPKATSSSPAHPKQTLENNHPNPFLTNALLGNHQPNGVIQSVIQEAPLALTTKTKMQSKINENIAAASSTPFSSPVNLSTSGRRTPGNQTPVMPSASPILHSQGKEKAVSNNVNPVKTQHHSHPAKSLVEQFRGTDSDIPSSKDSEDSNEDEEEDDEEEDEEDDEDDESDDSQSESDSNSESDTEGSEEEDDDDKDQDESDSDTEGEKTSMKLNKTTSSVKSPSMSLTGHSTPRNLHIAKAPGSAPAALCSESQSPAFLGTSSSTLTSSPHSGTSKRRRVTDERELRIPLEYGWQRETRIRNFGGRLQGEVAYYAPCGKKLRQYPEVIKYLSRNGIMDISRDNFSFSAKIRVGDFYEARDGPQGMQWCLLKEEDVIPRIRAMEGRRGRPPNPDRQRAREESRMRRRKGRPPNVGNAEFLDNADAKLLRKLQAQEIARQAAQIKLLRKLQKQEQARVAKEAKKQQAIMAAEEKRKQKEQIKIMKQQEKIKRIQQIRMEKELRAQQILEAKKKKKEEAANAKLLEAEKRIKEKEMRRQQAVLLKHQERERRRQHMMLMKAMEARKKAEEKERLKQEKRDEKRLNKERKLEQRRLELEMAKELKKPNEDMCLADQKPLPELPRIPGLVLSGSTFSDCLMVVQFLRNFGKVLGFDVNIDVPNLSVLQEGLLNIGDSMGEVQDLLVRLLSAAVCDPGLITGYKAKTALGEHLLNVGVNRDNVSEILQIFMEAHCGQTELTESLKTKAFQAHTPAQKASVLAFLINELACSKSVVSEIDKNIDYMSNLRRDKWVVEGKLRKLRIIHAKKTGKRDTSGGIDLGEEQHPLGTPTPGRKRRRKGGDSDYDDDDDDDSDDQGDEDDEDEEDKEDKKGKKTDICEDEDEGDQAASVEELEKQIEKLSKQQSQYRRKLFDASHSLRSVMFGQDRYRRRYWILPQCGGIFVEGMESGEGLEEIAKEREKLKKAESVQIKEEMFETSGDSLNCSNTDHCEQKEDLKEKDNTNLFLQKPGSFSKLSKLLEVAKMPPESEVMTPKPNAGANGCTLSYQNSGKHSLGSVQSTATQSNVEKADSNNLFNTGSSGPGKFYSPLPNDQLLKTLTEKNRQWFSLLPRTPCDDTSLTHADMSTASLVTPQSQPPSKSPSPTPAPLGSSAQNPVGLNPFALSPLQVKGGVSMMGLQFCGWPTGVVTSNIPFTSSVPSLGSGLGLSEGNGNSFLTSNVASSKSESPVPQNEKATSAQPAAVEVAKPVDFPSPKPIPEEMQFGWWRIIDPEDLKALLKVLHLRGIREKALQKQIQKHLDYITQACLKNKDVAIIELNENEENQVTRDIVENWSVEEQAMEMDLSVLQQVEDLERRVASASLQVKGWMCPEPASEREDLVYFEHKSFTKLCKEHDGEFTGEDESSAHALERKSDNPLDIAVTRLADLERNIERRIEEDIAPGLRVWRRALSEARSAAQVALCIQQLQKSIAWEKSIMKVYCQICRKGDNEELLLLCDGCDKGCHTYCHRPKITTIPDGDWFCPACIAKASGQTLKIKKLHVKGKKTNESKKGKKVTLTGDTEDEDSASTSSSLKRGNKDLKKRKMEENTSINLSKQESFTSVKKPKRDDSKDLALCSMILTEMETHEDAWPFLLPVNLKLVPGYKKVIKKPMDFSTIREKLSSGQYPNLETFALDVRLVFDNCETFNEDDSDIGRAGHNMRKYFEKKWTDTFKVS

This assay addresses Bromodomain adjacent to zinc finger domain protein 2B (Homo sapiens) (UniProt Q9UIF8). In words: qHTS Assay for Inhibitors of BAZ2B. Also: nearly all actives have a fitted effect of over 60% in size. The note with it: AlphaScreen BAZ2B-H3K14Ac peptide displacement; series mostly up to 114 µM. The procedure, abridged:
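Compounds, titrated to a top concentration of 110 uM, were incubated 30 min at room temperature with preformed BAZ2B/acetyl-K14 H3 peptide complex (50 nM each). Proximity signal was measured by AlphaScreen after 20 min with beads.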
On the technique in general: In qHTS, concentration-response curves come from the screen itself.
Take `CSc1ccccc1-c1nnc(NC(=O)c2ccc3c(c2)OCCO3)o1`: the Potency result was “inactive”.
Consider `O=C(NCCCn1ccnc1)c1cc2c(s1)CCCC2`, for which the Potency is 56.2 µM (active).
Next, `CCN1C(=O)c2ccccc2S(=O)c2ccc(C(=O)NCc3ccc(F)cc3)cc21` (stereo unspecified): “inactive”.
Next, `O/N=C1\CC2(Cc3nonc31)OCCO2`: “inactive”; `COc1ccc(CCNC(=O)CCc2ccccc2O)cc1OC`: “inactive”; `O=C(Nc1ncc([N+](=O)[O-])s1)C1COc2ccccc2O1` (stereo unspecified): “inactive”.
Next, `O=C(Nc1c(-c2ccc(F)cc2)nc2ccccn12)c1cccc(F)c1`: “inactive”.
Consider `COC(=O)C1=C(C)NC(=O)CC1c1ccccc1OC` (stereo unspecified), for which the Potency entry was “inactive”.
`CCOc1cc(C)c(S(=O)(=O)NCc2ccccn2)cc1C`: the Potency entry was “inactive”.
Take `Cc1ccc(OCCSc2nc3ccc(NC(=O)COc4ccc(C)cc4)cc3s2)cc1`: the Potency result was “inactive”.
Next, `COc1cc(OC)c(OC)cc1/C=C/c1nc2cc3ccccc3cc2c(=O)n1-c1ccc(F)c(Cl)c1`: “inactive”; `C/C(=N\NC(=S)Nc1ccc(C)cc1)c1cc2ccccc2o1`: 56.2 µM (active).
Consider `O=C(CSc1nc2c(c(=O)[nH]1)CN(Cc1ccc(F)cc1)CC2)Nc1ccccc1Cl`, for which the Potency entry is “inactive”.
Take `Cc1ccccc1CNC(=O)C(=O)NCC(c1cccs1)S(=O)(=O)c1cccs1` (stereo unspecified): the Potency entry is “inactive”.
For the compound `O=Cc1c(N2CCN(c3cccc(Cl)c3)CC2)nc2ccccn2c1=O`, the Potency entry is “inactive”.
For `COc1cc(/C=C2/C(=O)NN(c3cccc(Cl)c3)C2=O)cc(Br)c1O` the value was 39.8 µM (active); for `CCN(CC)S(=O)(=O)c1cc(C(=O)Nc2ccccn2)ccc1C`, “inactive”.
For `Cc1ccc(S(=O)(=O)c2nc(-c3ccco3)oc2SCC(=O)Nc2ccc(F)cc2)cc1` the value was “inactive”.
Next, `Cc1cccc(-n2ccnc2SCC(=O)Nc2cccc3ccccc23)c1C`: 14.1 µM (active).
Regarding `CCOC(=O)c1c(NC(=O)CSc2nnc(CN3CCOCC3)n2C)sc2c1CCCC2`, the Potency result was “inactive”.
Next, `CCc1ccc(NC(=O)CN2CCSc3ccc(S(=O)(=O)N4CCCC4)cc32)cc1`: “inactive”.
Take `CC1=C(c2ccc(C)cc2)S(=O)(=O)NC1=NCCCN1CCN(c2cc(C)ccc2C)CC1`: the Potency result is “inactive”.
Next, `C[C@H](NC(=O)c1ccccc1)C(=O)OCC(=O)c1c[nH]c2ccccc12`: “inactive”.
For `CCC(=O)OCCNc1nc(-c2ccccc2)nc2ccccc12`, the Potency entry was “inactive”.
For `CCS(=O)(=O)c1ncc(N(Cc2ccc(F)cc2)Cc2ccco2)c(C(=O)Nc2cc(C)ccc2C)n1` the value was “inactive”; for `O=C(O)c1cscn1`, 20 µM (active).
Take `N#Cc1ccc(CSc2ncccn2)cc1`: the Potency result is “inactive”.
For `CCOCCCNc1nc(-c2ccccc2)nc2ccccc12` the value was “inactive”; for `CCOc1cccc2sc(N3CCN(C(=O)C4CC4)CC3)nc12`, “inactive”.
Take `CCc1ccc(OCC(=O)N(Cc2ccccc2)C2CCS(=O)(=O)C2)cc1` (stereo unspecified): the Potency result was “inactive”.
Next, `O=C(CCN1CCN(c2ccccc2)CC1)NNC(=S)Nc1ccccc1`: “inactive”; `COc1cccc(C(=O)Nc2ccc(N3CCN(C(=O)c4ccco4)CC3)cc2)c1`: “inactive”; `Cc1ccc(Nc2nc(Cl)c(C=O)s2)cc1`: “inactive”.
Next, `Cc1ccccc1C(=O)NC(=S)Nc1ccc(N2CCN(C(=O)c3ccccc3)CC2)cc1`: “inactive”; `O=[N+]([O-])c1ccc(N2CCN(c3ccc(O)cc3)CC2)c(Cl)c1`: 20 µM (active); `Cc1cc(-c2ccccc2)n2nc(-c3ccccc3)cc2n1`: “inactive”.
Turning to `CN(C)S(=O)(=O)c1cccc(-c2nn(-c3ccccc3)cc2/C=C2\SC(=S)N(CC(=O)O)C2=O)c1`, the Potency is 50.1 µM (active).
On to `CC1CCN(S(=O)(=O)c2ccc3c(ccn3CCC(=O)NCc3ccc(N(C)C)cc3)c2)CC1`, for which the Potency was 28.2 µM (active).
With `CC1=C(C(=O)N2CCN(c3cccc(C(F)(F)F)c3)CC2)C2(CCCCC2)OC1=O`, the Potency entry is “inactive”.
Next, `CC(C)(C)NC(=O)C(=O)NN=C1CCCCCCC1`: “inactive”; `Cc1ccc(-n2nc(C)c(C(=O)O)c2-n2cccc2)cc1`: 50.1 µM (active); `Cc1ccc(-n2c3nc(=O)[nH]c(=O)c-3cc3c(Cl)cccc32)cc1`: “inactive”.
Next, `CCOC(=O)C1CCN(C(c2ccc(F)cc2)c2sc3nc(-c4ccco4)nn3c2O)CC1` (stereo unspecified): “inactive”; `Cc1ccccc1CNC(=O)C1CCCN(S(=O)(=O)N(C)c2ccc(F)cc2)C1` (stereo unspecified): “inactive”.
For `Cc1ccccc1Nc1nc(N)nc(CSc2ccccc2)n1`, the Potency result is “inactive”.
For `CCOc1ccc(Nc2nc3c(S(=O)(=O)c4cccc(Cl)c4)nnn3c3ccsc23)cc1`, the Potency result was “inactive”.
On to `Cc1cccc(N2CCN(C(=O)/C=C/c3ccco3)CC2)c1C`, for which the Potency was 50.1 µM (active).
`COc1ccc(-n2c(SCC(N)=O)nc3c(oc4ccccc43)c2=O)cc1`: the Potency entry was “inactive”.
Regarding `Cc1cc(C(=O)NNC(=S)Nc2ccccc2C)cs1`, the Potency result was “inactive”.
For `Cc1c(C)c(C)c(S(=O)(=O)NCCc2ccccn2)c(C)c1C` the value was “inactive”; for `O=C(CS(=O)(=O)c1cccc2nsnc12)N1CCN(c2cccc(Cl)c2)CC1`, “inactive”.
Next, `COc1ccc(NC(C(=O)Nc2cccc(C(C)=O)c2)c2ccccc2)cc1` (stereo unspecified): 50.1 µM (active); `CC(C)(C)c1ccc(S(=O)(=O)N2CCN(C(=O)c3cc(-c4ccc(Br)cc4)n[nH]3)CC2)cc1`: “inactive”.
For `O=C(CN1CCCCCC1)Nc1ccc(Br)cc1Br` the value was “inactive”; for `Cc1c2cnn(-c3ccccc3)c(=O)c2c(C)n1C(C)C(=O)Nc1ccc(Br)cc1F` (stereo unspecified), “inactive”.
As for `CC1CN(C(=O)N2CCC(C(=O)NCc3cccs3)CC2)c2ccccc2O1` (stereo unspecified), the Potency entry is “inactive”.
In the case of `COc1cccc(Cn2cnc3c([N+](=O)[O-])c(C)c(C)cc32)c1`, the Potency entry is “inactive”.
Next, `CCc1nnc(NS(=O)(=O)c2ccc(NC(=S)NC(=O)c3cccs3)cc2)s1`: “inactive”; `Cc1ccc(NC(=O)CCCn2c(=O)c3cccn3c3ccccc32)cc1Cl`: 50.1 µM (active); `CCc1nnc(SCc2c(F)cccc2Cl)c2cc3sccc3n12`: “inactive”.
For the compound `Cn1nnc2c(N3CCN(c4ccccc4)CC3)ncnc21`, the Potency entry is “inactive”.
For `CCn1cc2nc(SCc3cccc(F)c3)n(CCc3ccccc3)c(=O)c2n1` the value was “inactive”.
In the case of `Cc1ccccc1C(=O)NCc1nc(-c2ccc(Cl)cc2)no1`, the Potency entry is “inactive”.
For `COc1cc(OC)cc(C(=O)NC(=S)N2CCN(c3ccc(C(F)(F)F)cc3[N+](=O)[O-])CC2)c1`, the Potency result is “inactive”.
Regarding `Cc1ccc(-n2nc(C)c3c(C)cc(=O)n(CC(=O)Nc4ccc(C(C)C)cc4)c32)cc1`, the Potency result is “inactive”.
For `Cc1ccc(-c2c[n+](CC(=O)Nc3ccccc3)c3n2CCC3)cc1`, the Potency result was “inactive”.
With `O=C(CSCc1ccc(Cl)cc1)N1CCN(Cc2ccc3c(c2)OCO3)CC1`, the Potency result is “inactive”.
In the case of `N#Cc1nc(-c2ccc(OCc3ccccc3)cc2)oc1NCCCN1CCOCC1`, the Potency was 50.1 µM (active).
Regarding `Cc1cccc(OCC(=O)N(Cc2ccc(C(C)C)cc2)Cc2ccco2)c1C`, the Potency result was “inactive”.
For the compound `Cc1ccc(-c2nc3ccccn3c2Nc2c(C)cccc2C)o1`, the Potency was 28.2 µM (active).
For `CN=C1S/C(=C\c2c(OC)cc(OC)cc2OC)C(=O)N1C` the value was “inactive”; for `Cc1ccc(-n2c(SCC(=O)Nc3cccc(F)c3)nc3c(oc4ccccc43)c2=O)cc1C`, “inactive”; for `Cc1cccc(C(=O)Nc2ccc(S(=O)(=O)N3CCCCC3c3cccnc3)cc2)c1` (stereo unspecified), “inactive”.
Next, `COc1ccccc1N1CCN(C(=O)C2CCN(S(=O)(=O)c3c(C)noc3/C=C/c3ccc(C)cc3)CC2)CC1`: “inactive”; `CC(C)Sc1oc(-c2cccs2)nc1S(=O)(=O)c1ccc(Cl)cc1`: “inactive”; `COc1ccc(NC(=O)C(c2ccccc2)N2Cc3ccccc3C2=O)cc1` (stereo unspecified): “inactive”.
Turning to `N/C(=N\OC(=O)Cc1ccccc1[N+](=O)[O-])c1ccc(Br)cc1`, the Potency result is “inactive”.
Take `Nc1nc(NCCCN2CCOCC2)nc(Nc2ccccc2)c1[N+](=O)[O-]`: the Potency result was “inactive”.
For the compound `Cc1c(CNC(C)c2ccccc2)c(C(=O)O)c(C)n1Cc1c(F)cccc1Cl` (stereo unspecified), the Potency result was “inactive”.
For `CC(=O)N1CCN(CC(=O)Nc2ccc(SC(F)F)cc2)CC1` the value was “inactive”; for `CCOC(=O)c1c(NC(=O)CSc2nnc(Cc3csc(N)n3)n2C)sc(C)c1C`, 12.6 µM (active).
Next, `COc1ccc(/C=C/C(=O)c2cc(Br)ccc(=O)c2O)cc1`: 44.7 µM (active).
Next, `COc1ccccc1-c1noc(CSc2nnc(-c3ccccc3)n2-c2ccc(C)c(C)c2)n1`: “inactive”; `CCc1nc(SCC(=O)NNC(=O)c2ccc(C)cc2)c2ccccc2n1`: “inactive”.
`COc1cc(/C=C(\C#N)c2nc3c(s2)CC(C)CC3)ccc1O` (stereo unspecified): the Potency is 50.1 µM (active).
For the compound `CCc1nnc(NC(=O)c2cc(S(=O)(=O)N3CCCCC3)ccc2C)s1`, the Potency entry was “inactive”.
On to `CCOc1ccc(OCC)c(NC(=O)c2cc(C)nc3c2c(C)nn3-c2cccc(Cl)c2C)c1`, for which the Potency entry was “inactive”.
For the compound `CCc1ccc(OCC2c3cc(OC)c(OC)cc3CCN2C(C)=O)cc1` (stereo unspecified), the Potency result was “inactive”.
Next, `COc1ccc(-c2cn3nc(N4CCC(C(=O)Nc5cccc(C)c5C)CC4)sc3n2)cc1`: “inactive”; `Cc1csc(NC(=O)CN2CCCCCC2)n1`: 50.1 µM (active); `COC(=O)c1ccc(NC(=O)c2cnn(-c3ccc(Cl)cc3)c2C2CCN(C(=O)OC(C)(C)C)CC2)cc1`: “inactive”.
`Cc1ccccc1NC(=O)Nc1ccccc1N1CCCCC1`: the Potency result was “inactive”.
For `O=c1oc2c(CN3CCCCC3)c(O)ccc2c2c1CCCCC2` the value was “inactive”; for `Cc1ccsc1C(=O)NCCc1ccco1`, 56.2 µM (active).
For `COc1ccc(Cc2nc3ccc(C(=O)NCc4ccc(OC)cc4OC)cc3o2)cc1` the value was “inactive”; for `COC(=O)c1ccc(NC(=O)c2cc(S(=O)(=O)N3CCC(C)CC3)cn2C)cc1`, “inactive”.
Take `COc1ccc(CNC(=O)/C(C#N)=C/c2cccc(OC)c2OC)cc1`: the Potency entry was “inactive”.
For `COc1ccccc1CNC(=O)CCCn1c(=O)c2ccccc2n(CC(=O)Nc2ccc(C)cc2Cl)c1=O` the value was “inactive”; for `CCc1ccc(-n2nnc(-c3nc(-c4ccccc4)no3)c2C)cc1`, “inactive”; for `O=c1c2ccccc2n(Cc2cccc(Cl)c2)c(=O)n1Cc1ccccc1`, “inactive”.
Next, `O=c1ccnc(Nc2ccc(Cl)cc2)[nH]1`: “inactive”.

The record behind these values is PubChem BioAssay AID504333 (National Center for Advancing Translational Sciences (NCATS), 2011).
